Test results reported in PubChem BioAssay AID1159580 (chemical genetic matrix, 2015).
“And” between values parts separate entries of the source, which are not always exact repeats. Equal entries are not always repeated. Screen size: about 5,500 compounds; about 2,000 (36%) were called active. Roughly 18% stayed inconclusive and do not appear here. Cut-off read from the data, not from the text of the source: active = normalized growth mostly below about 0.91 (no sharp cut-off); inconclusive = no clear call, values can overlap the other calls; inactive = mostly above about 0.92. Some of the results follow.

Assay: chemical genetic growth profiling, strain panel (AID 1159580);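 note: tested at 20 µM; growth read once vehicle control cultures reached saturation at 30 °C; 1 = growth at the plate median or of vehicle wells; lower values mean less growth of the strain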
Details: S. cerevisiae deletion strains, growth OD

Measured: normalized growth

CC(=O)OCC(=O)[C@@]1(O)CCC2C3CCC4=CC(=O)CC[C@]4(C)[C@@]3(F)[C@@H](O)C[C@@]21C (stereo partly specified)
inactive: locus YAL021C, strain ccr4, hits give low values 1.03 | locus YAL026C, strain drs2, hits give low values 1.01 | locus YAL030W, strain snc1, hits give low values 1.01 | locus YBL061C, strain skt5, hits give low values 1.01 | locus YBR009C, strain hhf1, hits give low values 1.01 | locus YBR021W, strain FUR4, hits give low values 1.01 | locus YBR023C, strain chs3, hits give low values 1.03 | locus YBR171W, strain sec66, hits give low values 1.04 | locus YBR229C, strain ROT2, hits give low values 1 | locus YBR231C, strain swc5, hits give low values 0.993 | locus YBR279W, strain paf1, hits give low values 1.02 | locus YCL011C, strain gbp2, hits give low values 1.02 | locus YCL016C, strain dcc1, hits give low values 1.02 | locus YCL029C, strain bik1, hits give low values 0.995 | locus YCL061C, strain MRC1, hits give low values 1.02 | locus YCL069W, strain vba3, hits give low values 1.02 | locus YCR088W, strain abp1, hits give low values 1.01 | locus YDL005C, strain med2, hits give low values 1.02 | locus YDL035C, strain GPR1, hits give low values 0.992 | locus YDL040C, strain nat1, hits give low values 1 | locus YDL074C, strain BRE1, hits give low values 1.02 | locus YDL101C, strain DUN1, hits give low values 1.01 | locus YDL185W, strain tfp1, hits give low values 0.995 | locus YDL192W, strain arf1, hits give low values 1 | locus YDR001C, strain nth1, hits give low values 1.01 | locus YDR069C, strain doa4, hits give low values 1.01 | locus YDR101C, strain arx1, hits give low values 0.981 | locus YDR137W, strain rgp1, hits give low values 1.02 | locus YDR159W, strain sac3, hits give low values 0.997 | locus YDR162C, strain NBP2, hits give low values 0.998 | locus YDR195W, strain ref2 1 | locus YDR297W, strain sur2, hits give low values 1 | locus YDR318W, strain mcm21, hits give low values 1 | locus YDR334W, strain swr1, hits give low values 1.03 | locus YDR335W, strain msn5, hits give low values 1.01 | locus YDR388W, hits give low values 1 | locus YDR392W, strain spt3, hits give low values 0.989 | locus YDR502C, strain sam2, hits give low values 1 | locus YEL003W, strain gim4, hits give low values 1 | locus YEL037C, strain rad23, hits give low values 1.01 | locus YEL061C, strain CIN8 (second series), hits give low values 1.01 | locus YEL061C, strain CIN8, hits give low values 1 | locus YER015W, strain faa2, hits give low values 1 | locus YER016W, strain bim1, hits give low values 1 | locus YER110C, hits give low values 1 | locus YER111C, strain swi4, hits give low values 1.02 | locus YER155C, strain BEM2 (second series), hits give low values 1.01 | locus YER155C, strain BEM2, hits give low values 1.01 | locus YER167W, strain BCK2, hits give low values 1.01 | locus YFR010W, strain ubp6, hits give low values 1.02 | locus YGL078C, strain dbp3, hits give low values 1.01 | locus YGL086W, strain mad1, hits give low values 0.989 | locus YGL167C, strain pmr1, hits give low values 1.01 | locus YGL173C, strain kem1, hits give low values 1.02 | locus YGL227W, strain vid30, hits give low values 1.02 | locus YGL240W, strain doc1, hits give low values 1.01 | locus YGL248W, strain PDE1, hits give low values 1.01 | locus YGL253W, strain hxk2, hits give low values 1.01 | locus YGR135W, strain pre9, hits give low values 1.03 | locus YGR252W, strain gcn5, hits give low values 1.05 | locus YHR013C, strain ard1, hits give low values 1.04 | locus YHR027C, strain rpn1, hits give low values 1.03 | locus YHR030C, strain SLT2, hits give low values 0.997 and 1.01 | locus YHR079C, strain IRE1 (second series), hits give low values 1.01 | locus YHR079C, strain IRE1, hits give low values 0.995 | locus YHR094C, strain hxt1, hits give low values 1.01 | locus YHR129C, strain ARP1, hits give low values 1.01 | locus YHR142W, strain chs7, hits give low values 1.01 | locus YHR200W, strain rpn10, hits give low values 0.996 | locus YIL066C, strain RNR3, hits give low values 0.995 | locus YIL073C, strain SPO22, hits give low values 1.03 | locus YIL125W, strain kgd1, hits give low values 1 | locus YIR030C, strain dcg1, hits give low values 0.998 | locus YJL092W, strain hpr5, hits give low values 1.02 | locus YJL095W, strain BCK1 (second series), hits give low values 1.01 | locus YJL095W, strain BCK1, hits give low values 1.03 and 1 | locus YJL115W, strain asf1, hits give low values 1.03 | locus YJL129C, strain trk1, hits give low values 1.03 | locus YJL134W, strain LCB3, hits give low values 1.01 | locus YJL154C, strain vps35, hits give low values 1.01 | locus YJL164C, strain tpk1, hits give low values 1.01 | locus YJL166W, strain qcr8, hits give low values 1.02 | locus YJL168C, strain set2, hits give low values 1.01 | locus YJL187C, strain SWE1 (second series), hits give low values 1.01 | locus YJL187C, strain SWE1, hits give low values 1.01 | locus YJR043C, strain POL32, hits give low values 0.993
